Experimental data as given in ChEMBL document CHEMBL3988442, “University of Dundee, Small-Polar-MMV Screening Library” (2021).
The whole screen tested about 53,000 compounds, of which about 900 (1.7%) showed an effect of 50% or more. The entries come from a sample that favours strong results as a whole.

test system: Mycobacterium tuberculosis; assay: Cornell - Phenotypic assay to identify agents that inhibit growth of Mycobacterium tuberculosis; format: functional; set-up: scale not given: direction of the effect not stated beside the values; conditions: 10 mM as filed; unlikely as a test dose

| Compound | Percent Effect [%] |
| --- | --- |
| O=C(CN(Cc1ccccc1)CC1CCOCC1)NC(=O)NC1CC1 | 16.06 |
| Cc1cc2c(cc1C)OC1(C=C2)CCN(CC(=O)N2CCOCC2)CC1 | 44.67 |
| CC1(C(=O)NCCCOc2ccccc2F)CC(=O)N2C=CC=CC2=N1 (configuration not stated) | 24.68 |
| CC(C)c1nc(-c2cc(C(=O)O)c3ccccn23)cs1 | 89.3 |
| COC(=O)C1CCN(C(=O)c2ccc(N(C)S(C)(=O)=O)c(C)c2)CC1 | -22.29 |
| O=C1CC(N2CCN(c3ccccc3O)CC2)C(=O)N1Cc1cccs1 (configuration not stated) | 63.35 |
| CCOCCNC1(c2ccc(Cl)cc2)CCOCC1 | -7.005 |
| COc1ccc(CNCCc2ccn(-c3ccccc3)n2)cc1O | 107.6 |
| Cl.NC(CC1CCCCC1)c1ccccc1 (configuration not stated) | 52.12 |
| COC(=O)c1ccc(N2CCC(N(C)c3ccccc3)CC2)nn1 | 11.3 |
| Cc1nn(C)c(N(C)C)c1CNC(C)COc1cccc(F)c1 (configuration not stated) | 24.93 |
| Cl.c1ccc(CCNc2cccc(C3CCCNC3)n2)cc1 (configuration not stated) | 12.44 |
| CS(=O)(=O)N1CCN(C(=O)c2cc(-c3ccco3)cs2)CC1 | 10.89 |
| CCn1nc(C)c(CNC(=O)c2nnc3ccccc3n2)c1C | 7.838 |
| CC(C)Oc1cccc(C(O)CNC(=O)CCc2ccncc2)c1 (configuration not stated) | 31.72 |
| COC(=O)C(NC(=O)c1ccc(N(C)C)nc1)c1ccccc1 (configuration not stated) | 107.9 |

| Compound | Percent Effect [%] |
| --- | --- |
| Cc1ccoc1-c1nnc(CNCCn2cccn2)o1 | -13.89 |
| Cl.NC(CC1CCCC1)c1ccccc1 (configuration not stated) | 23.09 |
| Cc1ccc(C2CN(Cc3cccc4[nH]ccc34)CCO2)nc1 (configuration not stated) | -22.89 |
| NC(=O)C(NC(=O)COC1CCCC1)c1ccccc1 (configuration not stated) | 21.89 |
| O=C(Cc1cccs1)N1CC[C@H]2[C@@H]1CCC(=O)N2c1cccnc1.O=C(O)C(F)(F)F | 4.016 |
| OC1(CNCCc2csc(-c3cccnc3)n2)CCNC1 (configuration not stated) | 6.154 |
| CCC1CCCN(S(=O)(=O)c2cnc3onc(C)c3c2)C1 (configuration not stated) | 54.72 |
| Oc1ccc(N(CCc2ccccc2)CCn2cncn2)cc1 | 107 |
| COc1cc(Oc2ccc(C(F)(F)F)cn2)ccc1CN1CCCC1 | 21.65 |
| CNc1ncc(-c2csc(NC(=O)C[C@H]3COCCN3)n2)cn1.Cl | -17.99 |
| COc1cccc(CNC(=O)CN2CCCC(Cn3cncn3)C2)c1 (configuration not stated) | -43.6 |
| CC(CS(C)(=O)=O)N(C)C(=O)NCCCc1ccc(Cl)cc1 (configuration not stated) | 12.33 |
| O=C(NCc1ccc(Br)cc1F)C1(O)CCSCC1 | 15.88 |
| CN1CCN(C)C(CNC(=O)N(C)Cc2ccc(Cl)c(F)c2)C1 (configuration not stated) | 12.24 |
| N#CC1COCCN1C(=O)c1ccc2[nH]ccc2c1 (configuration not stated) | 10.98 |
| COc1cccc(OC2CN(C(=O)c3sccc3C)C2)c1 | 55.64 |
